# Measurements published in PubChem BioAssay (NCATS).
# “And” between values parts separate entries of the source, which are not always exact repeats. Equal entries are not always repeated. Records with an inconclusive call do not appear. The source made the active and inactive calls. Unless noted, calls follow the shape of the full dose curve.
# Legend:
# [1] = Validation of Assay for Modulators of Lamin A Splicing (AID 1459; active = well fitted curve in the direction sought with a large enough effect in the signal ratio; the % refers to the signal ratio;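 also: cells exposed to compound for two days before reading; 0% is about no effect; ratio rise marks activators and ratio drop marks inhibitors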)
# Procedure, shortened: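 S3 HeLa cells stably expressing a lamin A-EGFP splicing minigene and DsRed2 were seeded at 600 cells/well in Opti-MEM with 2% FBS, pin-dosed, and incubated 48 hrs at 37 °C, 5% CO2. Laser-scanning cytometry (488 nm) gave GFP/RFP total intensity ratio.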
# [2] = qHTS Assay for Lipid Storage Modulators (AID 1519); details: Drosophila S3 cells, BODIPY lipid droplet/cell ratio, laser cytometry, cells loaded with oleic acid; as to activity change, negative = inhibition: % is scaled to controls: 0 for no effect and ±100 for the full control effect
# Procedure, shortened: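 Cells seeded at 5,000 per well were treated with compounds over a concentration series and loaded with oleic acid (400 uM, as added). Lipid droplet fluorescence (488 nm excitation, 500-530 nm channel) was read by laser-scanning cytometry and normalized to 20 uM Triacsin C.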
# [3] = molecular target: Alpha-galactosidase A (Homo sapiens) (UniProt P06280); assay: Counterscreen for Glucocerebrosidase Inhibitors: qHTS Assay for Human alpha-Galactosidase at pH 4.5 (AID 992; active = well fitted curve in the direction sought with a large enough effect; an effect the other way counts as inactive or inconclusive; also: 0% is about no effect)
# Alpha-galactosidase A (Homo sapiens), sequence (P06280 whole entry, looked up): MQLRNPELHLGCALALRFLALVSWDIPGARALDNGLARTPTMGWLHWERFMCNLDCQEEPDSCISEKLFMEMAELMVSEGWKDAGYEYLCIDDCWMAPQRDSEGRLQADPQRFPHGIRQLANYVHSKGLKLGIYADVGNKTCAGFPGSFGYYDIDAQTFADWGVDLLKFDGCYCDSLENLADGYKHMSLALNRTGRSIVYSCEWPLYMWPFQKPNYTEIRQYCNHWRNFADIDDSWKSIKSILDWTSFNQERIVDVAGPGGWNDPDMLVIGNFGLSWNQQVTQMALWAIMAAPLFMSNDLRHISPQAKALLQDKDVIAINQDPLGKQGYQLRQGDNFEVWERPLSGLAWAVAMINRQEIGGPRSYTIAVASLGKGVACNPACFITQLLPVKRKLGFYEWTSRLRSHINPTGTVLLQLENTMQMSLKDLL
# Procedure, shortened: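 Fluorogenic 1536-well qHTS at pH 4.5 (citrate, Tween-20): 2 nM enzyme, 80 uM 4-MU-alpha-galactoside, 20 min room temperature, NaOH/glycine stop. Titration 0.7 nM to 77 uM, data normalized to no-enzyme and full-activity controls, Hill-fitted AC50.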
# [4] = molecular target: alpha-glucosidase (Oryza sativa, rice) (UniProt Q653V4); assay: Counterscreen for Glucocerebrosidase Inhibitors: qHTS Assay for Rice alpha-Glucosidase at pH 5.0 (AID 997; active = well fitted curve in the direction sought with a large enough effect; an effect the other way counts as inactive or inconclusive;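 also: 0% = full activity with enzyme and -100% = basal without enzyme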)
# Procedure, shortened: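 Endpoint fluorogenic assay at pH 5.0: compounds (0.7 nM to 77 uM) titrated against 4 nM rice enzyme and 400 uM 4-MU-alpha-glucoside for 20 min at room temperature; NaOH/glycine stop, read ex 365/em 440 nm, Hill-fitted AC50.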
# [5] = Cell Viability - LYMP2-016 (AID 984; active = well fitted curve in the direction sought with a large enough effect; an effect the other way counts as inactive or inconclusive;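 also: cells exposed to compound for 24 hours at 37 °C; % is scaled to controls: 0 for no effect and ±100 for the full control effect; nearly all actives have a fitted effect of over 55% in size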)
# Procedure, shortened: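 Human lymphoblastoid cells (LYMP2-016), 2500/well in complete medium, preincubated 5 hr at 37 C, then compound-treated 24 hr at 37 C. Intracellular ATP read by CellTiter-Glo luminescence after 30 min at room temperature; AC50 from Hill-equation concentration-response fits.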
# [6] = Cell Viability - LYMP2-018 (AID 985; active = well fitted curve in the direction sought with a large enough effect; an effect the other way counts as inactive or inconclusive;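 also: plate controls were DMSO only for no effect and tetraoctylammonium bromide at 92 µM for full effect; nearly all actives have a fitted effect of over 50% in size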)
# Procedure, shortened: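 2500 cells/well; 5 hr 37 C; cmpd 24 hr 37 C, complete medium; CellTiter-Glo 30 min RT; luminescence. Tetraoctylammonium bromide positive control. AC50 via Hill fit.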
# [7] = Cell Viability - LYMP2-020 (AID 986; active = well fitted curve in the direction sought with a large enough effect; an effect the other way counts as inactive or inconclusive;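 also: plate controls were DMSO only for no effect and tetraoctylammonium bromide at 92 µM for full effect; nearly all actives have a fitted effect of over 55% in size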)
# Procedure, shortened: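 qHTS, 2500 cells/well; 5 hr then 24 hr compound exposure, 37 C; CellTiter-Glo luminescence after 30 min RT; ATP decrease taken as cytotoxicity; AC50 via Hill equation; tetraoctylammonium bromide positive control.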
# [8] = Cell Viability - LYMP2-026 (AID 989; active = well fitted curve in the direction sought with a large enough effect; an effect the other way counts as inactive or inconclusive; also: % is scaled to controls: 0 for no effect and ±100 for the full control effect; nearly all actives have a fitted effect of over 50% in size)
# Procedure, shortened: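 qHTS cytotoxicity: 2500 cells/well, 5 hr 37 C, compound 24 hr 37 C, CellTiter-Glo 30 min RT, luminescence. Tetraoctylammonium bromide positive control. AC50 via standard Hill fit.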
# [9] = Cell Viability - LYMP1-002 - Assay at 24 hr (AID 993; active = well fitted curve in the direction sought with a large enough effect; an effect the other way counts as inactive or inconclusive; also: % is scaled to controls: 0 for no effect and ±100 for the full control effect)
# Procedure, shortened: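 CellTiter-Glo luminescence (intracellular ATP) after 24 h compound exposure, 37 C, in LYMP1-002 human lymphoblastoid cells; decreased ATP taken as cytotoxicity. AC50 from standard Hill fit of concentration-response curves.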
# [10] = Cell Viability - LYMP1-002 - Assay at 40 hr (AID 994; active = well fitted curve in the direction sought with a large enough effect; an effect the other way counts as inactive or inconclusive; also: nearly all actives have a fitted effect of over 60% in size; also: potency is read from the fitted curve at half-maximal effect)
# Procedure, shortened: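 qHTS cytotoxicity; 2500 cells/well, 5 hr 37 C settle, compound 40 hr 37 C. CellTiter-Glo, 30 min RT, luminescence (ATP). Concentration-response, Hill fit → AC50. Pos. ctrl tetraoctylammonium bromide.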
# [11] = measured here: cell count channel max response
# [12] = measured here: lipid channel max response
structure (smiles),measurement,setting,value
CC(C)NCC(O)c1ccc(NS(C)(=O)=O)cc1 (stereo unspecified),outcome,[1],inactive
C1CCC(C(CC2CCCCN2)C2CCCCC2)CC1 (stereo unspecified),"activity change, negative = inhibition",[2]; at 57.5 µM (top of the series),-9.69% (inactive)
same,max response,[2]; [11],-15.8%
same,max response,[2]; [12],-21.2%
CCN1CCCC1CNC(=O)c1cc(S(N)(=O)=O)ccc1OC (stereo unspecified),outcome,[1],inactive
same,"activity change, negative = inhibition",[2]; at 57.5 µM (top of the series),2.89% (inactive)
same,max response,[2]; [11],2.98%
same,max response,[2]; [12],5.52%
CC1=C(C(=O)O)N2C(=O)[C@@H](NC(=O)C(N)c3ccccc3)[C@H]2SC1 (stereo partly specified),outcome,[1],inactive
same,"activity change, negative = inhibition",[2]; at 57.5 µM (top of the series),1.54% (inactive)
same,max response,[2]; [11],-18.2%
same,max response,[2]; [12],-16%
COC(=O)Nc1nc2ccc(C(=O)c3ccccc3)cc2[nH]1,"activity change, negative = inhibition",[2]; at 25.7 µM (top of the series),-15.3% (inactive)
same,max response,[2]; [11],-1.6%
same,max response,[2]; [12],-17.4%
Cc1cccc(N(C)C(=S)Oc2ccc3ccccc3c2)c1,"activity change, negative = inhibition",[2]; at 25.7 µM (top of the series),1.79% (inactive)
same,max response,[2]; [11],-7.01%
same,max response,[2]; [12],-5.23%
Oc1c(Cl)cc(Cl)c2cccnc12,"activity change, negative = inhibition",[2]; at 57.5 µM (top of the series),-20.1% (inactive)
same,max response,[2]; [11],-11.5%
same,max response,[2]; [12],-27.9%
COC(=O)Nc1nc2ccc(S(=O)c3ccccc3)cc2[nH]1 (stereo unspecified),"activity change, negative = inhibition",[2]; at 57.5 µM (top of the series),10.3% (inactive)
same,max response,[2]; [11],14.2%
same,max response,[2]; [12],29.6%
S=P(N1CC1)(N1CC1)N1CC1,"activity change, negative = inhibition",[2]; at 57.5 µM (top of the series),7.1% (inactive)
same,max response,[2]; [11],5.1%
same,max response,[2]; [12],17.7%
Clc1ccccc1CN1CCc2sccc2C1,"activity change, negative = inhibition",[2]; at 25.7 µM (top of the series),-0.65% (inactive)
same,max response,[2]; [11],-21%
same,max response,[2]; [12],-18.8%
Nc1nc(=S)c2[nH]cnc2[nH]1,"activity change, negative = inhibition",[2]; at 57.5 µM (top of the series),8.45% (inactive)
same,max response,[2]; [11],14.3%
same,max response,[2]; [12],28.9%
CN(Cc1cc(Br)cc(Br)c1N)C1CCCCC1,"activity change, negative = inhibition",[2]; at 57.5 µM (top of the series),-8.74% (inactive)
same,max response,[2]; [11],-7.97%
same,max response,[2]; [12],-15.4%
COC(=O)Nc1nc2ccc(Sc3ccccc3)cc2[nH]1,"activity change, negative = inhibition",[2]; at 57.5 µM (top of the series),4.46% (inactive)
same,max response,[2]; [11],-3.56%
same,max response,[2]; [12],3.98%
OCc1ccc(-c2nn(Cc3ccccc3)c3ccccc23)o1,outcome,[3],inactive
same,outcome,[4],inactive
same,outcome,[1],inactive
O=C(O)C1CCCN(CCC=C(c2ccccc2)c2ccccc2)C1 (stereo unspecified),outcome,[1],inactive
CN1CCCC(n2nc(Cc3ccc(Cl)cc3)c3ccccc3c2=O)CC1 (stereo unspecified),"activity change, negative = inhibition",[2]; at 57.5 µM (top of the series),4.52% (inactive)
same,max response,[2]; [11],-4.14%
same,max response,[2]; [12],2.11%
CCOC(=O)c1ccc(OC(=O)CCCCCN=C(N)N)cc1,"activity change, negative = inhibition",[2]; at 25.7 µM (top of the series),1.48% (inactive)
same,max response,[2]; [11],-14.4%
same,max response,[2]; [12],-13.1%
Nc1[nH]c(=O)ncc1F,"activity change, negative = inhibition",[2]; at 25.7 µM (top of the series),0.855% (inactive)
same,max response,[2]; [11],2.68%
same,max response,[2]; [12],3.39%
COc1ccc(C(=O)CC(=O)c2ccc(C(C)(C)C)cc2)cc1,"activity change, negative = inhibition",[2]; at 57.5 µM (top of the series),1.96% (inactive)
same,max response,[2]; [11],-16.9%
same,max response,[2]; [12],-13.6%
COc1c(N2CCNC(C)C2)c(F)cc2c(=O)c(C(=O)O)cn(C3CC3)c12 (stereo unspecified),"activity change, negative = inhibition",[2]; at 57.5 µM (top of the series),6.55% (inactive)
same,max response,[2]; [11],19.6%
same,max response,[2]; [12],29.5%
CCCOc1ccc(C(=O)OCCN(CC)CC)cc1N,"activity change, negative = inhibition",[2]; at 25.7 µM (top of the series),-0.0947% (inactive)
same,max response,[2]; [11],10.6%
same,max response,[2]; [12],9.95%
CCCCS(=N)(=O)CCC(N)C(=O)O (stereo unspecified),outcome,[1],inactive
same,"activity change, negative = inhibition",[2]; at 57.5 µM (top of the series),7.27% (inactive)
same,max response,[2]; [11],23.2%
same,max response,[2]; [12],33.5%
O=S(=O)(O)CCS,"activity change, negative = inhibition",[2]; at 57.5 µM (top of the series),4.92% (inactive)
same,max response,[2]; [11],14.6%
same,max response,[2]; [12],25.1%
COc1ncnc(NS(=O)(=O)c2ccc(N)cc2)c1OC,"activity change, negative = inhibition",[2]; at 25.7 µM (top of the series),-2.34% (inactive)
same,max response,[2]; [11],-20.8%
same,max response,[2]; [12],-23.2%
CN(C)CCc1c[nH]c2ccc(CS(=O)(=O)N3CCCC3)cc12,"activity change, negative = inhibition",[2]; at 57.5 µM (top of the series),5.82% (inactive)
same,max response,[2]; [11],19.2%
same,max response,[2]; [12],27.5%
CNS(=O)(=O)Cc1ccc2[nH]cc(CCN(C)C)c2c1,"activity change, negative = inhibition",[2]; at 57.5 µM (top of the series),8.81% (inactive)
same,max response,[2]; [11],40%
same,max response,[2]; [12],52.5%
NCCCC(O)(P(=O)(O)O)P(=O)(O)O,"activity change, negative = inhibition",[2]; at 57.5 µM (top of the series),6.27% (inactive)
same,max response,[2]; [11],-1.05%
same,max response,[2]; [12],16.4%
O=S(=O)(c1cccc2cnccc12)N1CCCNCC1,"activity change, negative = inhibition",[2]; at 57.5 µM (top of the series),-2.33% (inactive)
same,max response,[2]; [11],9.76%
same,max response,[2]; [12],6.29%
CCCCCCNC(=O)n1cc(F)c(=O)[nH]c1=O,"activity change, negative = inhibition",[2]; at 57.5 µM (top of the series),8.3% (inactive)
same,max response,[2]; [11],11.2%
same,max response,[2]; [12],19.7%
CCN(CC)CC#CCOC(=O)C(O)(c1ccccc1)C1CCCCC1 (stereo unspecified),outcome,[1],inactive
NNC(=O)c1ccncc1,Potency,[5],inactive
same,Potency,[6],inactive
same,Potency,[7],inactive
same,Potency,[8],inactive
same,Potency,[9],inactive
same,Potency,[10],inactive
same,"activity change, negative = inhibition",[2]; at 25.7 µM (top of the series),-0.316% (inactive)
same,max response,[2]; [11],-8.98%
same,max response,[2]; [12],-8.54%
C[C@]12C=CC(=O)C=C1CC[C@@H]1[C@@H]2C(=O)C[C@@]2(C)[C@H]1CC[C@]2(O)C(=O)CO,Potency,[5],inactive
same,Potency,[6],inactive
same,Potency,[7],inactive
same,Potency,[8],inactive
same,Potency,[9],inactive
same,Potency,[10],inactive
N[C@@H](Cc1ccc(O)c(O)c1)C(=O)O,outcome,[3],inactive
same,outcome,[4],inactive
same,"activity change, negative = inhibition",[2]; at 25.7 µM (top of the series),-1.67% (inactive)
same,max response,[2]; [11],-2.41%
same,max response,[2]; [12],-4.9%
NC(=O)c1cccc(N)c1,outcome,[3],inactive
same,outcome,[4],inactive
same,"activity change, negative = inhibition",[2]; at 57.5 µM (top of the series),7.95% (inactive)
same,max response,[2]; [11],35.3%
same,max response,[2]; [12],59.1%
O=C(O)c1cc(=O)[nH]c(=O)[nH]1,Potency,[5],inactive
same,Potency,[6],inactive
same,Potency,[7],inactive
same,Potency,[8],inactive
same,Potency,[9],inactive
same,Potency,[10],inactive
OC(Cn1cncn1)(Cn1cncn1)c1ccc(F)cc1F,"activity change, negative = inhibition",[2]; at 57.5 µM (top of the series),11.9% (inactive)
same,max response,[2]; [11],12.6%
same,max response,[2]; [12],26.4%
N=C(N)c1ccc(OCCCCCOc2ccc(C(=N)N)cc2)cc1,Potency,[10],50.1 µM (active)
same,"activity change, negative = inhibition",[2]; at 25.7 µM (top of the series),-3.38% (inactive)
same,"activity change, negative = inhibition",[2]; at 57.5 µM (top of the series),3.95% (inactive)
same,max response,[2]; [11],3.1% and 6.27%
same,max response,[2]; [12],-0.0009% and 12.3%
